An excerpt weighted towards active compounds, which were near 6% of everything screened.
D1 agonist: agonists of human D1 dopamine receptor. P21728. hit rate 1% among 360,000. HEK293 T-REx D1 cells, calcium flux, agonist mode. AID 504660. activation, % at 2 µM; in the data active means activation above about 30%; further: 0% is about no effect
Target sequence (P21728 whole entry, looked up): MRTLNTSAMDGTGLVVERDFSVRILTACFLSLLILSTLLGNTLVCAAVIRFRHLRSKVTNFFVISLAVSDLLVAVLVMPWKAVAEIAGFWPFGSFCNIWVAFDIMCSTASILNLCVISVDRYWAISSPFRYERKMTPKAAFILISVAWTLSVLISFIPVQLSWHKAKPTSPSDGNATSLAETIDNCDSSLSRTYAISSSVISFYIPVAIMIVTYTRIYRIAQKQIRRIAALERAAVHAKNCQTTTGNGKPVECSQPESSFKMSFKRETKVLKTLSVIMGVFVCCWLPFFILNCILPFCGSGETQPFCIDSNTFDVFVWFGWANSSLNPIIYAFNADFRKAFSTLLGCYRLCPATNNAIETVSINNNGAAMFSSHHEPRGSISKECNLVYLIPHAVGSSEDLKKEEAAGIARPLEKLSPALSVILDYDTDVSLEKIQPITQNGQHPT
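Tetracycline-induced HEK293 TREx D1 cells, force-coupled to calcium signalling, were dye-loaded with a no-wash calcium kit. Compound was pin-added after a 10 s baseline. Fluorescence was read kinetically at 1 cycle/s for 180 s, with calcium rises flagged as agonism.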
D1 potentiator: human D1 dopamine receptor positive modulation. hit rate 0.036% among 360,000. AID 504651. potentiation, % at 10 µM. HEK293 TREx D1 cells, calcium flux, dopamine EC20 potentiation; in the data active means potentiation above about 30%; further: 0% is about no effect
D3 antag: D3 dopamine receptor (human) antagonism | P35462 | D3R cells, DiscoveRx beta-arrestin luminescence, antagonist mode; stronger effect = lower value | max response, negative = inhibition, % | hit rate 2.5% among 360,000 | AID 652054; in the data active means max response below about -50%; further: on the % scale 0 is the no-effect control and ±100 the full control effect
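Cells expressing the human receptor were seeded at 1500 cells/well, incubated overnight at 37 degrees C in 5% CO2, then exposed to library compounds with dopamine controls for 90 minutes at 37 degrees C before luminescent detection.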
DRD3 agonist: agonists of human D3 dopamine receptor | hit rate 0.58% among 410,000 | P35462 | max activation, % | AID 652048 | D3R DiscoveRx beta-arrestin cells, luminescence, 90 min; in the data active means max activation above about 30%; further: 0% is about no effect
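Agonist-mode cell screen: cells plated at 1500/well and incubated overnight at 37 °C, then exposed to library compounds for 90 min at 37 °C. Detection reagent was added for 30–60 min at room temperature, and luminescence was read.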
D1 antagonist: human D1 dopamine receptor antagonism. P21728. HEK293 TREx D1 cells, calcium flux, dopamine EC80; stronger effect = lower value. activity change, negative = inhibition, % at 10 µM. hit rate 3.2% among 360,000. AID 504652; in the data active means activity change below about -30%; further: on the % scale 0 is the no-effect control and ±100 the full control effect
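HEK293 T-REx cells expressing inducible, force-coupled D1 receptor; no-wash Ca dye, 30–90 min RT. Cmpd → 180 s read at 1 Hz → EC80 DA → 180 s read.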
* marks the source's active call; other numbers are inactive results; u = inconclusive; x = no result given.

SMILES	D1 agonist	D1 potentiator	D3 antag	DRD3 agonist	D1 antagonist
CCN(C(=O)CCS(=O)(=O)c1cc2[nH]c(=O)c(=O)[nH]c2cc1C)c1ccccc1	0	-1	x	-9	-80*
CC(=O)OCC(=O)[C@@]12OC(C)(C)O[C@@H]1CC1C3C[C@H](F)C4=CC(=O)C=CC4(C)[C@@]3(F)C(O)CC12C (some centres not stated)	-1	-3	-20	6	21
Cc1ccc(N2CCN(S(=O)(=O)c3ccc(F)c(C)c3)CC2)c(C)c1	1	-12	-51*	-3	-21
CCSc1ccc(-c2nn(-c3ccccc3)cc2/C=C(/C#N)C(=O)NCCCOC)cc1	12	0	15	37*	-1
CCN(CCO)Cc1cc(=O)oc2cc3c(cc12)CCC3	1	0	-9	-8	-9
COC(=O)c1scc(C)c1NC(=O)/C=C/C(=O)O	2	-4	7	6	-47*
Cc1cc(C(F)F)n2nc(C(=O)Nc3ccc(F)c(Cl)c3)nc2n1	-1	-4	x	-13	-1
O=C(N/N=C/c1cccnc1)c1cc(-c2ccccc2Cl)nc2ccccc12	-1	-1	-7	1	-40*
Cc1ccccc1CNC(=O)C1CCCCN1S(=O)(=O)c1ccc(F)cc1 (configuration not stated)	0	-6	x	-2	-32*
CC(C)CN1C(=O)C(=O)N(CC(=O)NC2CCCc3ccccc32)C1=O (configuration not stated)	1	-4	4	5	-2
N#CC1(Nc2cccc(Br)c2)C(=O)Nc2ccccc21 (configuration not stated)	53*	0	-17	-25	-17
CCOC(=O)N1CCN(C(=O)CSc2ccc(C(F)(F)F)cc2[N+](=O)[O-])CC1	6	-9	-6	-10	3
CC(=O)C1=C(C)Nc2ncnn2C1c1cccc(OCc2ccccc2)c1 (configuration not stated)	-3	-10	20	-2	-31*
COCCNC(=O)c1ccc2c(=O)n(CCc3ccccc3)c(SCC(=O)CC(=O)OC)nc2c1	1	-5	x	7	-34*
O=C(Nc1ccc(F)cc1)c1oc2ccccc2c1NC(=O)C1CCCCC1	5	1	x	0	-3
COc1ccc(-c2nnc3n2N=C(C)CS3)cc1	2	-10	-4	1	1
CC(=O)Nc1ccccc1NS(=O)(=O)c1ccccc1NO	4	2	x	x	14
Cc1nn2c(N3CCN(CCO)CC3)c3c(nc2c1-c1ccccc1)CCCC3	9	-2	-20	-20	-66*
c1ccc(NC2=NCCN2CCC2CCCCC2)cc1	2	-3	-63*	-91	-4
O=C(Cn1c(SCC(=O)Nc2ccc(F)cc2)nc2ccccc21)NCc1ccccc1Cl	33*	0	x	1	-20
COc1ccc(C(=O)CN2C(=O)N(c3ccc(C(C)=O)cc3)S(=O)(=O)c3ccccc32)cc1	5	0	x	1	22
Cn1cc([N+](=O)[O-])cc1-c1nc2ccccc2n1C	3	-3	1	1	-34*
CCN(Cc1ccccc1)c1cc2c(c3c1ccn3C)C1CCC2C1 (configuration not stated)	x	x	-55*	-13	x
COc1ccc([N+](=O)[O-])cc1C(=O)NC1CCN(Cc2ccccc2)CC1	x	x	-100*	-20	x
Cc1ccccc1S(=O)(=O)NC(=O)C1(C)CCN1C(=O)c1cccc2ccccc12 (configuration not stated)	x	x	-13	2	x
SMILES	D1 agonist	D1 potentiator	D3 antag	DRD3 agonist	D1 antagonist
Cc1ccc(-n2c(=O)c3oc4ccccc4c3n(CC(=O)Nc3ccccc3)c2=O)cc1C	4	-4	x	-16	4
CCCNCC(O)COc1ccccc1C(=O)CCc1ccccc1 (configuration not stated)	x	x	x	x	-52*
N/C(=N\O)c1ccc(N2CCN(c3ncccc3C(F)(F)F)CC2)nc1	5	-4	40	31*	1
Cc1ccc(CC2CC(=O)N(CCc3ccc4c(c3)OCO4)C2=O)cc1 (configuration not stated)	1	-2	19	5	-31*
O=C(COC(=O)c1nc(Cl)ccc1Cl)NC1CCCCCC1	9	-4	15	-9	-31*
CC1CCN(Cc2c(C#N)c3ccccc3n2C)CC1	1	-5	-75*	1	1
O=C(Nc1nnc(SCc2ccc(F)cc2)s1)c1ccccn1	2	-4	-66*	-26	-2
CC(NC(=O)Nc1cccc(Cl)c1)C(c1cccs1)N1CCCC1 (configuration not stated)	113*	-4	u	-13	34
CC(C)Oc1ccc(C2CC(=O)N(Nc3ccc([N+](=O)[O-])cc3[N+](=O)[O-])C2=O)cc1 (configuration not stated)	1	-7	-51*	-21	-1
CC(=O)c1ccc(OCc2cc(C(=O)N3CCC(c4ccncc4)CC3)no2)cc1	18	-9	-1	9	-21
O=C(CSc1nccc(-c2cccs2)n1)Nc1ccc(F)c(Cl)c1	2	-7	3	3	-39*
CC(=O)Oc1ccc(-c2cc3ccc(OC(C)=O)cc3oc2=O)cc1	x	x	5	6	x
CCc1cccc(NC(=O)C2CCCN2S(=O)(=O)c2ccc3nc(-c4ccccc4)[nH]c3c2)c1 (configuration not stated)	4	-1	x	7	12
COc1ccc(CCNC(=O)CSc2nnnn2-c2cccc(C(C)=O)c2)cc1OC	0	-5	x	9	5
COC(=O)c1ccc(N2CCN(CC(=O)c3ccc(C)cc3)CC2)c([N+](=O)[O-])c1	x	x	-16	1	x
COc1cccc(NC(=O)c2oc3ccccc3c2NC(=O)c2ccc(F)c(F)c2)c1	8	-3	x	-9	-18
CCCn1c(N)c(N(CCOC)C(=O)c2ccc(F)cc2)c(=O)[nH]c1=O	3	4	6	-3	-19
CCc1[nH]nc2c1C1(CCOC1C)C(C#N)=C(N)O2 (configuration not stated)	3	4	-57*	-8	-8
O=C(O)CNC(=O)c1ccccc1I	x	x	x	-6	x
CCC(=O)N1CCc2cc(Br)cc(S(=O)(=O)CCC(=O)N(CC)Cc3ccccc3)c21	0	1	x	-10	-2
CCC(Oc1ccccc1)C(=O)Nc1ccc(OCc2cc(=O)n3ccc(C)cc3n2)cc1 (configuration not stated)	0	1	x	4	-6
C=CCN=c1scc(C)n1/N=C/c1ccc(O)c(O)c1	2	-4	13	31*	-50*
CCCCc1ccc(Nc2cc(C)nc(-n3nc(C)cc3C)n2)cc1	0	3	x	-19	-2
CCc1ccc(OCC(=O)N(Cc2ccc(C(C)C)cc2)C2CCS(=O)(=O)C2)cc1 (configuration not stated)	3	5	x	7	4
O=C(CN1C(=O)COc2ccccc21)NCCCN1CCc2ccccc2C1	5	1	-77*	-21	2
CC(=O)c1cc(C(=O)Nc2cc(C)cc(C)c2)c2ccccn12	-1	1	x	-6	-1
O=C(NCCc1ccc(O)cc1)c1ccc(Cl)cc1	1	-2	23	4	-32*

Source: PubChem BioAssay (National Center for Advancing Translational Sciences (NCATS))
